TEAD-YAP inh: TEAD-YAP interaction inhibition; inhibition, % at 9.12 µM; HEK-TIYL cells, TEAD-Gal4/YAP UAS-luciferase luminescence; actives 1.4% (n = 640,000); AID 1259422; in the data active = inhibition above about 32%;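 also: 0% = median of test compound wells and 100% = reference inhibitor wells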
GPR151 ag: human GPR151 activation | activation, % at 11.2 µM | actives 1% (n = 650,000) | PathHunter beta-arrestin GPR151 cells, luminescence; in the data active = activation above about 4.9%;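 also: 0% = median of compound wells and 100% = cells with positive control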
MITF primary: human MITF inhibition, primary screen; O75030; AlphaScreen MITF homodimerization, bead proximity signal; inhibition, % at 2.6 µM; actives 0.91% (n = 650,000); AID 1259374; in the data active = inhibition above about 50%;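 also: 0% = vehicle wells with protein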
Target sequence (O75030 whole entry, looked up): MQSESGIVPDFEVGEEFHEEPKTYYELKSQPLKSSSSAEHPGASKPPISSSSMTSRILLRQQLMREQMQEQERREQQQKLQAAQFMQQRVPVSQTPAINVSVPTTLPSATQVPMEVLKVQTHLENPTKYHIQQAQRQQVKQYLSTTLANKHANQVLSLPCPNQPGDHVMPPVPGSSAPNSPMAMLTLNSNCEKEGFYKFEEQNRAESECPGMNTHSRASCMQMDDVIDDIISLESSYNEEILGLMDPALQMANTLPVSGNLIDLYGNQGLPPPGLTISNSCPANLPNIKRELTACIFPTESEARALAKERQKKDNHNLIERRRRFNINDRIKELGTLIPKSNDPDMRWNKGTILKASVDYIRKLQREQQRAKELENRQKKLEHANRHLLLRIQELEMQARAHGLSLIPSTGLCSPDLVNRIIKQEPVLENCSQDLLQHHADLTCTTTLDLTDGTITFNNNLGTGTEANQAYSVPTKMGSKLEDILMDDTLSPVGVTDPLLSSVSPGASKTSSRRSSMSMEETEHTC
FBW7 act: activators of human E3 ligase FBW7 | Q969H0 | AlphaScreen FBW7–phospho-cyclin E peptide binding, activator screen | normalized activity (activation), % at 26.1 µM | actives 0.13% (n = 650,000); in the data active = normalized activity above about 1.9%;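 also: purified mutant Fbw7 with reduced substrate affinity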
The depositor's hits bear a star. Sampled rows, rich in hits. Any-hit rate of the full collection: about 3.4%.

SMILES | TEAD-YAP inh | GPR151 ag | MITF primary | FBW7 act
Cc1cc(N(C)C)nc(N2CCC(C(=O)NCc3cccs3)CC2)n1 | 3 | -1 | -2 | 0
COc1ccc(-c2cc(C)cc3c2OC(CNC(=O)CC(C)C)C3)nn1 (centres undefined) | -1 | 0 | 11 | 0
O=C(C1=C(O)C(=O)N(c2nccs2)C1c1cccs1)c1cccs1 (centres undefined) | -4 | -1 | 33 | 0
COc1ccc(-c2nc(Nc3ccc(NC(C)=O)cc3)c3ncn(-c4ccccc4)c3n2)cc1 | 41* | 0 | 10 | 1
COc1ccc(/C=C/c2nc3ccccc3c(=O)[nH]2)cc1O | 44* | -9 | 6 | 0
CCN1CCN(S(=O)(=O)c2ccc3c(c2)SCC(=O)N3)CC1 | 7 | 1 | -2 | 0
CCN(C(=O)NS(=O)(=O)c1ccc(C)cc1)c1ccccc1 | -4 | 0 | -6 | 0
Cc1ccc(Cn2c(C)c(CNC3CCC(C)CC3)c(C(=O)O)c2C)cc1 (centres undefined) | -2 | -1 | 11 | 0
Cc1cc(Nc2ccc(N3CCOCC3)cc2)nc(Nc2cccc(N(C)C)c2)n1 | 54* | -1 | 3 | 0
COc1ccc(/C=C/c2nc3ccccc3n2C)cc1 | 98* | -11 | -7 | 0
Cc1cc(NC(=O)CSc2nc(Nc3ccc4c(c3)OCO4)c3ccccc3n2)n[nH]1 | 50* | 1 | 9 | 0
Cc1ccc(-c2nnc(-c3ccccc3C)o2)cc1 | -33 | -3 | 6 | 0
O=C(Nc1sc2c(c1C(=O)O)CCCC2)c1ccc(F)cc1 | 36* | -5 | -1 | 0
CCC(C)NC(=O)CSc1nc2cc3c(cc2cc1C#N)OCO3 (centres undefined) | 51* | -2 | 9 | 0
O=C1NC(=S)N/C1=C/c1ccc(-c2cccc(Cl)c2)o1 | -35 | -1 | 0 | 0
COc1cccc(/C=C2\SC(=Nc3ccc(O)cc3)NC2=O)c1OC | 46* | 3 | 4 | 0
Cc1cccc(NC(c2ccccn2)c2ccc3ccc(C)nc3c2O)n1 (centres undefined) | 49* | 2 | 15 | 0
CC(=O)Nc1ccc(/C=C2\CCc3ccccc3C2=O)cc1 | 70* | 0 | 6 | 0
O=C(NC12CC3CC(CC(C3)C1)C2)c1ccccc1I | 3 | 0 | 15 | 0
COc1cc(NC(=O)c2ccc(-c3ccc(N4CCN(C)CC4)cc3)s2)cc(OC)c1OC | 62* | 0 | 10 | 0
Cc1cc(NS(=O)(=O)c2ccc(NC(=O)c3ccncc3)cc2)no1 | -6 | 0 | -3 | 0
c1ccc2c(Nc3nc4ncnc(Nc5ccc(N6CCOCC6)cc5)c4[nH]3)nccc2c1 | 40* | 0 | 45 | 0
CCOC(=O)C1=CS/C(=C2/C(=S)C(C)(C)Nc3c(OCC)cccc32)S1 | -5 | 0 | 53* | 0
OCC1CCCN1c1nc(NCc2cccnc2)c2ncn(-c3ccccc3)c2n1 (centres undefined) | 44* | 2 | -2 | 0
Cc1c(C(=O)Nc2c(F)cccc2F)sc2ncnc(N3CCN(c4ccccc4)CC3)c12 | -5 | 1 | 22 | 0
SMILES | TEAD-YAP inh | GPR151 ag | MITF primary | FBW7 act
CC1=C(C#N)C(=O)N(C)C(=O)/C1=C/c1ccc(-c2ccccc2C(=O)O)o1 | 3 | 0 | 20 | 0
Cc1ccc(NC(=O)CSc2nnc(NC(=O)C3CCCCC3)s2)cc1 | -13 | 0 | -2 | 0
Cc1ccc(S(=O)(=O)N2CCc3ccccc32)cc1C(N)=O | 3 | 1 | 10 | 0
c1csc(-c2cn3ccc4ccccc4c3n2)c1 | -31 | -6 | 4 | 2.5*
CCn1c(=O)cc(SCC(=O)NCc2ccc(F)cc2)c2ccccc21 | 45* | 1 | 6 | 0
COc1ccc(OCC(=O)Nc2ccc(-c3nc4ccc(C)cc4s3)cc2)cc1 | 39* | 2 | 16 | 1
O=C(/C=C/c1ccc2c(c1)OCO2)Nc1ccccn1 | 67* | -9 | 0 | -1
Cc1oc2cc(O)cc(O)c2c(=O)c1-c1ccc2c(c1)OCCCO2 | 43* | 0 | 7 | 0
O=C1Nc2ccccc2C1(O)C1(O)C(=O)Nc2ccccc21 (centres undefined) | -16 | 0 | -10 | 0
Cc1sc2ncnc(Sc3nnnn3C)c2c1C | 7 | 4 | -5 | 0
CCOc1ccc(-n2c(=S)sc3c(=O)n(-c4ccccc4)c(SCC(=O)Nc4ccc(C)cc4)nc32)cc1 | -3 | 1 | 3 | 0
Cc1nc2cc(-c3ccc(F)cc3)nn2c(N2CCN(C)CC2)c1C | 7 | 0 | 4 | 0
c1cncc(CCNc2ccnc3c(-c4ccc5ccccc5c4)cnn23)c1 | 59* | 0 | -8 | 0
COc1cc(Nc2nc3ccc(C(=O)NCc4cccnc4)cc3s2)cc(OC)c1OC | 42* | 3 | 6 | 0
O=C(CSc1nc2ccccc2[nH]1)Nc1nc2c(ccc3ccccc32)s1 | 8 | 1 | 1 | 0
CCOc1cc(/C=C2\SC(N)=NC2=O)cc(I)c1O | 12 | 0 | -1 | 0

Source: PubChem
